The structures appear in SMILES notation. Where a name gives a salt, the structure may show the parent alone. ± gives the standard deviation of the averaged measurements. Some results are limits rather than exact numbers.

The subject of this test is Toxoplasma gondii RH (in HFF). As to the kind of experiment: parasite growth relative to the screen mean (all compounds = 100%); higher = less inhibition of parasite growth. As to conditions: 5 µM; 72 h; oxygen 21 %. The method, boiled down: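 Library compounds, held as 10 mM DMSO stocks, were pinned to 5 µM final onto confluent human foreskin fibroblasts in 96-well plates. The cells were infected within 2 h with RH β-Gal–GFP Toxoplasma (MOI 1:5), grown 72 h at 21% O2, and assayed for parasite number by CPRG β-Gal using in-plate standard curves. Growth is reported relative to the screen mean, in which all compounds = 100%, averaged over two screens, and CellTiter-Blue checked uninfected host-cell viability.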
The compound `CCCCCCCCCCC[C@@H](C[C@@H]1OC(=O)[C@H]1CCCCCC)OC(=O)[C@H](CC(C)C)NC=O` [Orlistat] registered a parasite growth of less than 0%.

On to `CC(C)NCC(O)COc1cccc2ccccc12` (centres undefined) [Propranolol hydrochloride], for which the parasite growth stood at 99.4 ± 14%.

Compound `O=C1c2ccccc2C(Cc2ccncc2)(Cc2ccncc2)c2ccccc21` [XE 991 dihydrochloride] returned a parasite growth of 34.3 ± 6.2%.

`CN(C)C/C=C(/c1ccc(Br)cc1)c1cccnc1` [Zimelidine dihydrochloride] had a parasite growth of 126 ± 4.6%.

Turning to `O=C1CC2(CCCC2)CC(=O)N1CCNCC1COc2ccccc2O1` (centres undefined), the parasite growth was 152 ± 13%.

Turning to `COc1ccc(Cl)cc1C(=O)NCCc1ccc(S(=O)(=O)NC(=O)NC2CCCCC2)cc1` [Glibenclamide], the parasite growth was found to be 96.4 ± 24%.

Regarding `O/N=C/c1ccc(-c2ccc(O)c(F)c2)c(Cl)c1O`, the parasite growth was less than 0%.

Take `O=C1OC(OC(=O)c2cccnc2Nc2cccc(C(F)(F)F)c2)c2ccccc21` (centres undefined) [Talniflumate]: the parasite growth is 113 ± 28%.

The compound `NC(C(=O)O)c1ccc(C(=O)O)c(C(=O)O)c1` (centres undefined) displayed a parasite growth of 141 ± 3%.

`O=C1CC2(CCCC2)CC(=O)N1CCCCN1CCN(c2ncccn2)CC1` [Buspirone hydrochloride] yielded a parasite growth of 171 ± 21%.

In the case of `CCCCn1c(=O)c2[nH]c(C34CC5CC(CC3C5)C4)nc2n(CCCO)c1=O`, the parasite growth is 101 ± 16%.

In the case of `CN1CCN2c3ccccc3Cc3ccccc3C2C1` (centres undefined) [Mianserin hydrochloride], the parasite growth came out at 154 ± 39%.

`COc1c(C)c2c(c(O)c1C/C=C(\C)CCC(=O)O)C(=O)OC2` [Mycophenolic acid] registered a parasite growth of less than 0%.

In the case of `CCS(=O)(=O)N1CCC[C@@H]2CN3CCc4cc(OC)ccc4[C@@H]3C[C@@H]21`, the parasite growth was found to be 125 ± 31%.

Compound `O=C(C=Cc1ccccc1)NC(NC(=S)Nc1ccc(Cl)cc1)C(Cl)(Cl)Cl` (centres undefined) showed a parasite growth of 34.8 ± 9.4%.

On to `N[C@@H](C(=O)O)c1ccc(O)c(C(=O)O)c1` [(R)-3-Carboxy-4-hydroxyphenylglycine], for which the parasite growth is 148 ± 15%.

Compound `O=C(/C=C/c1ccc(O)c(O)c1)OCCc1ccccc1` [Caffeic acid phenethyl ester] came in with a parasite growth of 105 ± 73%.

In turn, `CC1CCN(CC[C@H]2CCCN2S(=O)(=O)c2cccc(O)c2)CC1` had a parasite growth of 120 ± 15%.

`COc1ccc(-c2ccc(=N)n(CCCC(=O)O)n2)cc1`: the parasite growth is 133 ± 26%.

Compound `O=[N+]([O-])c1cc(Cl)ccc1S(=O)(=O)N1CCN(Cc2ccccc2)CC1` came in with a parasite growth of 130 ± 24%.

On to `C[C@H](NC[C@H](O)CP(=O)(O)Cc1ccccc1)c1ccc(Cl)c(Cl)c1`, for which the parasite growth was 108.5 ± 0.57%.

For `Cc1cccc(CCN2CCC(C(=O)c3ccc(NS(C)(=O)=O)cc3)CC2)n1` [E-4031 dihydrochloride], the parasite growth came out at 150 ± 13%.

`O=c1[nH]c2cc(Cl)ccc2c(O)c1-c1cccc(Oc2ccccc2)c1` returned a parasite growth of 103 ± 19%.

Turning to `CCOC(=O)N1CCC(=C2c3ccc(Cl)cc3CCc3cccnc32)CC1` [Loratidine], the parasite growth turned out to be 112 ± 4.8%.

Compound `COc1ccc2cccc(N3CCN(CCNC(=O)c4ccc(F)cc4)CC3)c2c1` displayed a parasite growth of 122 ± 20%.

In the case of `CC1(C(=O)O)NCCc2cc(O)c(O)cc21` (centres undefined) [Salsolinol-1-carboxylic acid], the parasite growth was determined as 104 ± 22%.

In turn, `CC(C)[C@H](NS(=O)(=O)c1ccc(-c2ccc(Br)cc2)cc1)C(=O)O` came in with a parasite growth of 130 ± 34%.

With `COc1cc2c(cc1O)CC[C@@H]1[C@@H]2CC[C@]2(C)[C@@H](O)CC[C@@H]12` [2-Methoxyestradiol], the parasite growth stood at 174 ± 46%.

`COC1(C2=NCCN2)COc2ccccc2O1` (centres undefined) yielded a parasite growth of 136 ± 3.9%.

On to `N=C(N)S/C=C\C(=O)O` [ZAPA sulphate], for which the parasite growth is 106 ± 28%.

Turning to `Oc1ccc(-c2nc(-c3ccc(F)cc3)c(-c3ccncc3)[nH]2)cc1`, the parasite growth is less than 0%.

As to `Cn1cc(C(=O)OCC2CCN(CCNS(C)(=O)=O)CC2)c2ccccc21`, the parasite growth was determined as 123 ± 3.8%.

For `COc1cc(C[C@H]2C(=O)OC[C@@H]2Cc2ccc(OC)c(OC)c2)ccc1O` [Arctigenin], the parasite growth turned out to be 125 ± 10%.

Consider `CN(C(=O)CCCOc1ccc2[nH]c(=O)ccc2c1)C1CCCCC1` [Cilostamide], for which the parasite growth stood at 69.6 ± 26%.

In turn, `Nc1nc(Nc2ccccc2)nc2c1ncn2[C@@H]1O[C@H](CO)[C@@H](O)[C@H]1O` registered a parasite growth of 123 ± 7.1%.

In the case of `N[C@@H](CC(=O)Nc1ccc(Oc2cc(F)c(F)cc2Br)cc1)C(=O)O`, the parasite growth was determined as 149.3 ± 0.68%.

Turning to `CC1(C)C(=O)NC2=C1C(=O)C(=O)c1ccccc12`, the parasite growth was less than 0%.

`c1nc(CC2CCNCC2)c[nH]1` [Immepip dihydrobromide] gave a parasite growth of 100.2 ± 0.4%.

In turn, `O=c1c(O)c(-c2ccc(O)c(O)c2)oc2cc(O)cc(O)c12` [Quercetin] displayed a parasite growth of 180 ± 32%.

Source of the values: the supplement of paper PMC4894684.
